proKLK7 act = proKLK7 zymogen activators, primary screen, biochemical, fluorescence intensity; Kallikrein-7 (Homo sapiens), P49862; purified proKLK7, EDANS-DABCYL substrate fluorescence; 100% is mature enzyme control, 0% vehicle; activation, % at 7 µM; actives 0.9% (n = 370,000);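 active means activation above the mean of all tested compounds plus 3 SD, computed per campaign excluding outliers beyond control limits, cut at about 13% in these data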
ADAM10 inh = human ADAM10 inhibitors, primary screen, biochemical, QFRET, HTS | actives 0.62% (n = 370,000) | recombinant ADAM10, EDANS/DABCYL FRET peptide cleavage, 3 h | inhibition, % at 7 µM;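 active means inhibition above a per-campaign cutoff equal to the mean of compounds falling between control-based bounds plus 3 SD, cut at about 20% in these data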;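 further: 0% = DMSO wells while the 100% control is not disclosed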
PLCb3 inh = human PLC-beta3 inhibitors, primary screen, biochemical, fluorescence. Purified PLC-beta3, fluorogenic substrate. actives 0.18% (n = 370,000). inhibition, % at 12.2 µM. 1-phosphatidylinositol 4,5-bisphosphate phosphodiesterase beta-3 (Homo sapiens), Q01970; in the data active means inhibition above about 11%;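 further: 0% = median of compound wells on plate and 100% = full blocker control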
PLCg1 inh = PLC-gamma1 enzyme inhibitors, primary screen, biochemical, fluorescence, purified enzyme; fluorogenic substrate; actives 0.84% (n = 370,000); 1-phosphatidylinositol 4,5-bisphosphate phosphodiesterase gamma-1 (Homo sapiens), P19174; inhibition, % at 12.2 µM
HGIII-sPLA2 inh = human group III sPLA2 inhibitors, primary screen, biochemical, QFRET, BODIPY PC-A2 liposome substrate; actives 0.56% (n = 370,000); inhibition, % at 12.2 µM; Group 3 secretory phospholipase A2 (Homo sapiens), Q9NZ20; QFRET BODIPY PC-A2 liposome hydrolysis, fluorescence;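 active means inhibition above mean plus 3 SD of compounds lying within the high and low control bounds, cut at about 19% in these data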;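 further: 0% = median of test compound wells and 100% = no enzyme DMSO wells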
ADAM17 inh = ADAM17 inhibitors, primary screen, biochemical, QFRET; recombinant ADAM17, EDANS/DABCYL FRET peptide cleavage; inhibition, % at 6.95 µM; actives 0.83% (n = 370,000);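 active means inhibition above the mean of compounds lying between control limits plus 3 SD, set per campaign, cut at about 8.5% in these data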;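 further: 0% = DMSO-only wells as the low control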
PLCgamma1 ctr = PLC-gamma1 enzyme inhibitors, counter-screen for PLC-beta3 inhibitor project, biochemical, fluorescence. shares compounds with PLCg1 inh. purified PLC-gamma1, fluorogenic substrate. inhibition, % at 12.3 µM. actives 3.1% (n = 3,300)
PLCb3 confirm = PLC-beta3 inhibitor confirmation, biochemical, fluorescence, purified enzyme. actives 1% (n = 3,300). inhibition, % at 12.3 µM. shares compounds with PLCg1 inh. fluorogenic substrate fluorescence; in the data active means inhibition above about 11%
* = called active by the depositor; i = inactive; nt = not tested or not shown. Only some compounds are listed: those with a hit (about 3.4% of all), similar ones and a draw of the others. Unless noted, no stated cut-off is given here; in the data, active means inhibition above about 9.5%; inactive means the rest.

SMILES | proKLK7 act | ADAM10 inh | PLCb3 inh | PLCg1 inh | HGIII-sPLA2 inh | ADAM17 inh | PLCgamma1 ctr | PLCb3 confirm
CCOC(=O)/C(C#N)=C/c1c(OCC)n(CC)c2ccccc12 | -1 | 3 | -8 | 10* | -2 | 2 | -10 | -9
CN(c1ccccc1)S(=O)(=O)c1ccc(Cl)c(C(=O)Nc2ccncc2)c1 | 0 | 2 | 2 | 9.8* | -8 | 6 | -6 | -6
O=C(NCC1CC1)c1csc(COCCO)n1 | -1 | 0 | 13* | 6 | 8 | 4 | 0 | -7
Nc1[nH]c(=O)nc2snnc12 | -1 | -7 | 10 | 9.6* | 5 | 4 | -4 | -4
O=C(C1=C[C@H](c2ccc(C(F)(F)F)cc2)C[C@H](OCc2ccc(CO)cc2)O1)N1CCN(Cc2ccc3c(c2)OCO3)CC1 | 0 | 17 | 0 | 2 | -20 | 5 | nt | nt
N#Cc1c(NC(=O)C2CC(c3ccccc3O)=NO2)sc2c1CCC2 (stereo unspecified) | 0 | 10 | 0 | 14* | 10 | 7 | -4 | -2
Fc1cccc(CCN2C(=S)NC[C@@H]2Cc2ccccc2)c1 | 1 | 6 | -2 | -1 | -1 | -1 | nt | nt
COc1ccccc1NC(=O)N(C)C[C@H]1OCc2cn(nn2)CCCC(=O)N([C@H](C)CO)C[C@@H]1C | 0 | -3 | 6 | 1 | 9 | 0 | nt | nt
Cc1onc(-c2c(Cl)cccc2Cl)c1C(=O)NCc1ccccn1 | 0 | -11 | -3 | 1 | 4 | -4 | nt | nt
O=[N+]([O-])c1ccc(C2(O)CN(c3ccccc3)C3=[N+]2CCS3)cc1 (stereo unspecified) | 0 | -10 | -3 | -1 | -2 | -5 | nt | nt
COCCN(Cc1ccccc1)C(=S)Nc1ccc(Cl)cc1 | 0 | 8 | -6 | 13* | 1 | 3 | -1 | -3
O=C(Nn1c(C2CCC2)nc2ccccc2c1=O)c1cccs1 | -1 | 4 | 15* | 9 | 3 | 5 | -6 | -4
O=C(COC(=O)c1ccc(S(=O)(=O)NCc2ccco2)cc1)Nc1ccccc1OC(F)F | -1 | 12 | 12* | 5 | -28 | 5 | -6 | -1
Cc1cccc2c1CCC1CN(Cc3ccccc3)S(=O)(=O)N21 (stereo unspecified) | nt | 1 | 3 | 5 | -4 | -2 | nt | nt
CC(CN1CCN(C/C=C/c2ccccc2)CC1)c1ccccc1 (stereo unspecified) | 1 | 0 | -3 | -2 | 1 | 0 | nt | nt
CCOC(=O)c1cc2nc(-c3ccccc3)cc(C)n2n1 | 8 | -144 | -441 | -395 | -1 | -59 | nt | nt
COc1ccc(C)cc1NC(=O)c1nnn(Cc2cc(C)ccc2C)c1N | 0 | -11 | -3 | 0 | 1 | -3 | nt | nt
CCCCNC(=O)COC(=O)c1ccc(C)c(NC(=O)c2ccco2)c1 | 0 | -2 | 0 | 4 | 2 | 1 | nt | nt
Cc1ccc(NC(=O)CN2C(=O)CCSc3ccccc32)c(C)c1 | 0 | -1 | 1 | 0 | -2 | -2 | nt | nt
COc1ccccc1Cc1c(-c2ccc(C)cc2)nc2ccc(C)cn12 | -1 | -48 | -15 | -12 | -6 | -12 | nt | nt
Fc1ccc(C2=NOC(c3nnc(-c4ccccc4)o3)C2)cc1 (stereo unspecified) | -1 | 5 | 12* | 6 | -1 | 3 | -7 | -2
O=C(Nc1cccc(S(=O)(=O)Nc2ccc(Cl)cc2)c1)c1ccccn1 | 0 | 3 | -7 | 9.7* | -24 | 4 | -5 | -3
O=C(O)c1ccc(-c2nc(-c3ccccc3)c(-c3cccs3)[nH]2)cc1 | 10 | i | -413 | -304 | -1 | -163 | nt | nt
Cc1ccc(S(=O)(=O)N2[C@H](CC(=O)c3ccccc3)OC[C@@H]2C(C)C)cc1 | 1 | 3 | 6 | 4 | -4 | 0 | nt | nt
Cc1cc(=O)c2c(o1)C(=O)c1occc1C2=O | -1 | -14 | -18 | 0 | -7 | -3 | nt | nt
SMILES | proKLK7 act | ADAM10 inh | PLCb3 inh | PLCg1 inh | HGIII-sPLA2 inh | ADAM17 inh | PLCgamma1 ctr | PLCb3 confirm
C[C@H]1[C@@H](c2ccccc2)Oc2ccc(Cl)cc2S(=O)(=O)N1Cc1ccc(F)cc1F | -1 | -1 | 6 | 0 | 0 | 2 | nt | nt
O=C(O)CCC(=O)Nc1ccccc1C(=O)N1CCN(c2ccc(Cl)cc2)CC1 | 0 | 3 | 2 | -2 | 0 | 1 | nt | nt
COC(=O)c1cc(-c2cc(Cl)ccc2OC)c(=O)n2c1CCC2 | 1 | -14 | -4 | -1 | -2 | -3 | nt | nt
Cc1cnnc2c1-c1no[n+]([O-])c1CC2 | -1 | 2 | 9 | 13* | 9 | 4 | 0 | 2
Nc1[nH][nH]c(=O)c1N=Nc1cccc(Cl)c1 | -1 | 5 | 11* | 11* | -5 | 5 | 0 | 4
CCn1c(SCc2ccc(F)cc2)nc2ccccc2c1=O | 0 | 10 | -1 | 11* | 6 | 5 | -4 | -6
Cc1ccc(NC(=O)CCN2CC(C)OC(C)C2)cc1 (stereo unspecified) | 0 | -14 | -7 | 1 | 13 | -3 | nt | nt
COc1ccc(S(=O)(=O)N(C)c2ccc(OC(=O)C(C)Oc3ccc(F)cc3)cc2)cc1 (stereo unspecified) | 0 | 2 | -4 | 3 | -12 | 1 | nt | nt
O=C(Nc1ncc([N+](=O)[O-])s1)C1CCN(S(=O)(=O)c2cnc[nH]2)CC1 | 0 | 9 | 13* | 7 | -18 | 6 | -1 | 0
CCOC(=O)C1=C(C)OC2(O)c3ccccc3C(=O)C12O (stereo unspecified) | 2 | -3 | 2 | 10* | 13 | -6 | -2 | -4
CCN(CC)CCCn1c2c(c(SCC(=O)Nc3cc(C)cc(C)c3)nc1=O)CCC2 | 0 | -7 | 0 | 13* | -5 | 6 | 1 | -5

Screening results deposited in PubChem BioAssay by The Scripps Research Institute Molecular Screening Center.
